# Assay outcomes deposited in PubChem BioAssay by several laboratories.
# SKKanGAS inh: blocks kanamycin growth of S. pyogenes SKKanGAS strain; BacTiter-Glo, 6 h; inhibition, % at 7.5 µM; 300,000 compounds, 1.3% hits;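 active = mean replicate score, as percent of positive control median, at least 50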;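 note: strain carries kanamycin resistance gene driven by streptokinase promoter and grows in 40 µg/ml kanamycin; loss of luminescence reflects streptokinase promoter inhibition or plain growth inhibition; 0% = median of DMSO wells and 100% = positive control at its reference dose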
# TIM10 inh: growth inhibitors of TIM10 yeast strain | S. cerevisiae TIM10 strain growth, BacTiter-Glo luminescence, 24 h | inhibition, % at 10 µM | 330,000 compounds, 1.4% hits | AID 463195;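 active = inhibition of 40% or more at the single tested concentration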;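 note: wild-type TIM10 isogenic control strain grown at permissive 25 °C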
# tim23-1 inh: growth inhibitors of tim23-1 mutant yeast; AID 463212; inhibition, % at 20 µM; S. cerevisiae tim23-1 growth, BacTiter-Glo luminescence, 24 h; 330,000 compounds, 1.3% hits;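 active = growth inhibition of the mutant yeast at or above 50%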;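 note: temperature-sensitive mutant grown at 25 °C; plate controls were DMSO-treated mutant yeast for no effect and medium wells lacking yeast for full effect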
# PfHsp90 yeast 2: growth inhibition of yeast expressing Plasmodium Hsp90 | inhibition, % at 9.4 µM | S. cerevisiae expressing PfHsp90, BacTiter-Glo ATP, 48 h; yeast lacking PDR1 and PDR3 efflux regulators | 310,000 compounds, 0.32% hits;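 active = every replicate shows inhibition above about 80%, whatever the replicate mean, limit read from the data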;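 note: 0% = DMSO neutral controls and 100% = 20 µM radicicol positive controls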
# tim10-1 inh: inhibits growth of tim10-1 mutant yeast; S. cerevisiae tim10-1 ts strain growth, BacTiter-Glo, 24 h; inhibition, % at 20 µM; 330,000 compounds, 2.2% hits; AID 463190;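 active = inhibition of at least 40%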;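 note: mutant grown at 25 °C; 0% = DMSO wells with yeast and 100% = wells holding no yeast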
# tim10-1 confirm: confirmation of tim10-1 mutant yeast growth inhibitors. shares compounds with tim10-1 inh. S. cerevisiae tim10-1 ts strain growth, BacTiter-Glo, 24 h. inhibition, % at 20 µM. 7,400 compounds, 56% hits. AID 463213;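 active = inhibition of yeast growth at or above a set limit in either of two repeat tests at 20 µM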;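 note: tim10-1 mutant grown at permissive 25 °C to find synthetic lethal compounds; 0% = DMSO yeast wells and 100% = medium wells without yeast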
# The depositor's hits bear a star; . = not tested or not shown. Shown are actives, neighbours in structure and some others; about 4.4% of the full set was active somewhere.
SMILES,SKKanGAS inh,TIM10 inh,tim23-1 inh,PfHsp90 yeast 2,tim10-1 inh,tim10-1 confirm
CSCCC(NC(=O)c1cccc(C)c1)C(=O)NCc1cccs1 (stereo not drawn),.,5,2,.,3,.
C#CCn1c(=NC(=O)CN2C(=O)CCC2=O)sc2cc(S(N)(=O)=O)ccc21,-4,3,-3,-1,11,.
Cc1ccc(NC(=O)COC(=O)c2ccco2)cc1S(=O)(=O)N1CCOCC1,.,7,19,3,-2,.
CCOC(=O)C1=C(N)Oc2cc(O)ccc2C1c1cccc([N+](=O)[O-])c1 (stereo not drawn),-3,38,44,-10,46*,30
COc1ccc(NC(=O)Nc2ccc3c(c2)CC(=O)N([C@H](C)CO)C[C@H](C)[C@H](CN(C)Cc2ccc(C(=O)O)cc2)O3)cc1,.,2,6,-9,-5,.
Cc1ccc2nc(NC(=O)C3CCN(S(=O)(=O)c4cccs4)CC3)sc2c1,24,31,21,0,42*,19
Cc1ccc(CNC(=O)c2ccc(Cn3nc(C)c(Cl)c3C)o2)cc1,4,12,12,109*,55*,54*
COc1ccc(-c2sc3cc4c(cc3c2C#CC2(N)CCCCC2)OCO4)cc1,.,33,46,-7,48*,44*
CCCCOC(=O)n1c(SCC(=O)N(C)C)nc2ccccc21,-4,-14,11,-7,41*,7
C#CCn1c(=NC(=O)c2cc(Cl)sc2Cl)sc2cc(S(N)(=O)=O)ccc21,50*,22,30,-30,47*,33*
Fc1cccc(NC(=S)NCc2ccc(Cl)cc2)c1,6,28,46,-3,38,.
CCN(CC)C(=S)SCC(=O)Nc1nc(-c2ccccc2)c(-c2ccccc2)o1,83*,19,18,-13,41*,12
COCCN(Cc1cc2cc3c(cc2nc1Cl)OCO3)C(=O)c1ccc(C)cc1,-3,7,21,.,18,.
O=C(NC(=S)Nc1ccc(N2CCOCC2)cc1)c1cccc(Cl)c1,-5,22,46,-1,41*,24
CCN(CC(=O)Nc1ccc(C(=O)Nc2ccc(OC)cc2)cc1)Cc1nc2ccccc2c(=O)[nH]1,18,-4,-8,18,6,.
CC(C)(C)S(=O)(=O)N1Cc2cc(CO)cc(CCO)c2[C@@H]1CCO,.,.,.,-6,.,.
COCCN(C(=O)Nc1ccc(OC)cc1)c1nc2ccccc2s1,-5,-6,30,0,-3,.
CC1(C)C(=O)Nc2ccccc2N1C(=O)COC(=O)Cc1ccccc1F,.,11,20,20,21,.
Cc1nc2cc(C(F)(F)F)ccc2n1CCNc1nc(-c2ccc(F)cc2)cs1,15,13,15,-22,46*,22
Nc1nc(-c2cc(O)ccc2[N+](=O)[O-])cc(-c2ccccc2)c1[N+](=O)[O-],26,-24,-3,-13,-12,.
N=c1n(Cc2ccc(Cl)cc2)c2ccccc2n1CC(O)COc1ccccc1 (stereo not drawn),11,5,23,1,16,.
O=c1oc2ccccc2n1Cc1cccc(C(F)(F)F)c1,12,19,25,-15,23,.
CCOC(=O)Cc1csc2nc3sc(C)c(C)c3c(=O)n12,0,-6,17,-108,43*,13
COc1cccc(-c2nn3c(-c4ccccn4)nnc3s2)c1,1,28,37,.,58*,54*
COc1cccc2c1OCC([C@@H]1C[C@H]3CN(Cc4cccc(Cl)c4)C(=O)[C@]34CCCN14)=C2,5,-1,21,-9,9,.
SMILES,SKKanGAS inh,TIM10 inh,tim23-1 inh,PfHsp90 yeast 2,tim10-1 inh,tim10-1 confirm
Cc1[nH]n(-c2ccc([N+](=O)[O-])cc2)c(=O)c1C=NCCN1CCN(C(=O)c2cccc(F)c2)CC1,24,23,38,84*,42*,48*
COC(=O)c1ccsc1NC(=O)CCS(=O)(=O)c1ccc(Cl)cc1,-6,32,46,-6,56*,59*
CN(C)S(=O)(=O)c1ccc(-c2csc(N/N=C/c3ccco3)n2)cc1,-2,-12,8,7,17,.
O=C(CN1C(=O)NC2(CCOc3ccccc32)C1=O)NCc1ccccc1 (stereo not drawn),.,-4,-4,5,-13,.
Cc1ccc(-c2nnc(NCc3ccccc3)c3ccccc23)cc1,13,30,25,18,22,.
CCOc1ccc(-n2c(C)nc3cc(C(=O)NCc4ccc5c(c4)OCO5)ccc32)cc1,4,8,38,9,47*,35*
CCNC(=S)NNC(=O)c1cc(-c2ccccc2C)nc2ccccc12,-11,33,33,15,46*,46*
C=C1CCC[C@]2(C)C[C@H]3OC(=O)C(CNCC(C)C)[C@H]3CC12 (stereo partly drawn),-3,3,31,25,42*,36*
C=C(C)c1cccc(C(C)(C)NC(=O)Nc2ccc(C(C)=O)cc2)c1,8,14,34,9,43*,22
COc1ccc(/C=N/NC(=O)c2cc(C34CC5CC(CC(C5)C3)C4)[nH]n2)cc1OC,4,26,38,1,28,.
CCCCN(Cc1ccco1)C(=O)C1CCCN(c2ncnc3c2nc2n3CCCCC2)C1 (stereo not drawn),-9,15,34,-11,41*,-2
O=C(COc1ccccc1Cl)Nc1nc(-c2ccncc2)cs1,.,5,27,-18,7,.
CCOC(=O)N1C(=O)[C@@](c2ccc(Cl)cc2)(C(C)C)N1C(=O)OCC,3,-10,-16,-16,44*,45*
O=C(O)c1cccc(-c2ccccc2)c1O,.,.,.,-11,.,.
CC(=O)N1c2ccc(S(=O)(=O)N(C)c3cc(C)ccc3C)cc2CC1C (stereo not drawn),-2,9,22,-21,17,.
S=c1nc(Cc2ccccc2)[nH]c2ccccc12,5,31,28,-21,43*,12
[O-][n+]1c(/C=C/c2ccccc2)ccc2ccccc21,7,23,50,6,49*,28
Cc1nnc(NC(=O)CSc2ccc(-c3ccccn3)nn2)s1,-1,6,-1,.,5,.
NNc1nc2ccc(F)cc2s1,3,5,20,2,13,.
O=C1CC(N2CCCCCC2)C(=O)N1c1ccc(F)cc1 (stereo not drawn),0,39,33,.,54*,45*
CCOC(=O)/C(C#N)=C1\SS/C(=C(/C#N)C(=O)OCC)S1,-7,13,21,.,41*,36*
COc1cc2c(cc1NC(=O)Nc1ccc(C)cc1)oc1ccccc12,3,30,13,36,43*,41*
O=C(c1cc2cc(Cl)ccc2[nH]1)N1CCN(Cc2ccc3c(c2)OCO3)CC1,25,25,37,8,49*,-27
CC1Cc2ccccc2N1Cc1ccc([N+](=O)[O-])cc1 (stereo not drawn),-10,8,19,11,6,.
